# Assay results as given in PubChem BioAssay AID1461 (National Center for Advancing Translational Sciences (NCATS), 2008).
# About 2,300 (1%) of roughly 220,000 compounds were called active. Another 6% or so got no clear call; they are omitted. This is one part of a sample in which actives are shown more often than they occur. The call rests on the fitted dose curve; in most records, active means well fitted inhibition curve with a large enough effect; inconclusive means small, poorly fitted or top-dose-only effect, or effect the other way; inactive means no such curve, though single readings can be large or run the other way.
# Target: Neuropeptide S receptor (Homo sapiens) (UniProt Q6W5P4)
# Sequence (Q6W5P4 whole entry, looked up): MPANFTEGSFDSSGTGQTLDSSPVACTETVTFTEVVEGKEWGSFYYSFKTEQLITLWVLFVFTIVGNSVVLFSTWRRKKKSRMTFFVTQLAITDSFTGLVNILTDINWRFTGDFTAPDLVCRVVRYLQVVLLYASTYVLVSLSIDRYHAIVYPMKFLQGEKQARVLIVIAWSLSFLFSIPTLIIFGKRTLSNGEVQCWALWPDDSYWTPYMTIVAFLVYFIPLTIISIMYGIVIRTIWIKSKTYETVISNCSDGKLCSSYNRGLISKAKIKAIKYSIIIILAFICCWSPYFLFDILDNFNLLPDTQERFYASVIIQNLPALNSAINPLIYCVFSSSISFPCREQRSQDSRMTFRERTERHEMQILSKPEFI
# Assay: qHTS Assay for Antagonists of the Neuropeptide S Receptor: cAMP Signal Transduction; further: nearly all actives have a fitted effect of over 50% in size
# Conditions: CHO-NPSR cells, cAMP TR-FRET, antagonist mode; series mostly up to 38.3 µM; activity change, negative = inhibition: at the top concentration
# Excerpt: NIH Chemical Genomics Center [NCGC] NIH Molecular Libraries Probe Production centers Network [MLPCN] MLPCN Grant: X01-DA026210-01 Assay Submitter (PI): Heilig, Markus Alexander NCGC Assay Overview: Neuropeptide S receptor (NPSR), previously known as GPR154, is a recently de-orphanized G protein coupled receptor. Its endogenous ligand is the 20 amino acids peptide Neuropeptide S (NPS). […] NPS and its receptor are found in various tissues. Specifically they are highly expressed in brain areas that have been implicated in modulation of arousal, stress and anxiety. Central administration of NPS in mice produces an unusual profile of activity by inducing wakefulness and arousal, while at the same time suppressing anxiety. Therefore, NPSR may represent a novel drug target for the treatment of sleep and anxiety disorders. To identify NPSR antagonists, we developed a cell-based cAMP assay. NPS can stimulate the production of cAMP in Chinese hamster ovary cells stably expressing NPS receptor. This change in intracellular cAMP level can be detected by a homogeneous LANCE cAMP assay based on the TR-FRET (time resolved fluorescence resonance energy transfer) between a europium-labeled cAMP tracer complex and a cAMP-specific antibody labeled with Alexa Fluor 647. The europium-labeled cAMP tracer complex is formed by the tight interaction between Biotin-cAMP (b-cAMP) and streptavidin labeled with Europium-W8044 chelate (Eu-SA). Light pulse at 320 nm excites the europium of the cAMP tracer and the energy emitted is transferred to the Alexa molecule bound to the cAMP antibody, generating a TR-FRET signal at 665 nm. Residual energy from the europium will produce a light at 620 nm. The native unlabeled cAMP from cell lysates competes with the europium-cAMP tracer for antibody binding and reversely reduces the emission signal of Alexa by interrupting FRET between the two labeled molecules. Both emission signals from the FRET donor (620 nm) and the acceptor (665 nm) can be detected by a plate reader in the TRF mode. Expression of result in fluorescence ratio (665 nm/620 nm) helps to normalize differences due to cell density and reagent dispensing. This assay was successfully optimized to a 1536-well plate format.
# NCGC Assay Protocol Summary: A Chinese hamster ovary (CHO) cell line stably expressing the NPS receptor (CHO-NPSR) was obtained from Dr. Heilig lab at NIAAA and maintained in F-12 Kaighn's media (Invitrogen, Carlsbad, CA, 21127) supplemented with 10 % FBS, 100 units/ml penicillin, 100 ug/ml streptomycin and 250 ug/ml geneticin at 37C, 5% CO2 in a humidified atmosphere. Before the assay, aliquots of cells were frozen and stored at -135C. The assay was performed in 1536-well format. Data are reported for both the ratio of the two emission wavelengths, and also for the component 'donor' channel, Em2=620. Data were normalized to the controls for basal activity (DMSO only) and 100% inhibition (No NPS control). IC50 values were determined from concentration-response data modeled with the standard Hill equation. NPS 1536-well assay protocol: (1) Fresh or frozen CHO-NPSR cells were suspended in F-12 Kaighn's media supplemented with 10 % FBS, 100 units/ml penicillin and 100 ug/ml streptomycin. Cells were plated at 4 ul/well (1200 cells) to white, tissue culture treated 1536-well plates, and then cultured at 37C, 5 % CO2 for 16 to 30 hours. (2) Add 23 nl/well of compound in DMSO solution. The final titration for each compound was between 0.6 nM and 46 uM. (3) Add 1 ul of stimulation reagent (1X HBSS buffer, 5 mM HEPES, 0.1% BSA, 500 uM RO-201724 (Sigma-Aldrich, B8279), 1.5% Alexa 647-labeled anti-cAMP antibody (from Perkin Elmer), 100 nM NPS) (4) Incubation at 37C, 5 % CO2 for 60 min. (5) Add 1 ul/well detection reagent. Detection reagent was prepared by adding biotin labeled cAMP (4%), streptavidin labeled with Europium-W8044 chelate (1.33%) and TritonX-100 (1%) to detection buffer. […]
# On the % scale 0 is the no-effect control and ±100 the full control effect; potency means the concentration at half of the fitted maximal effect.
SMILES,Potency,"activity change, negative = inhibition"
CCN1CC2C3CCC(C)(O3)C2C1 (stereo not given),–,-11.5% (inactive)
O=C1CC(=O)N(Cc2ccccc2)C(=O)N1CCCCCCN1C(=O)CC(=O)N(Cc2ccccc2)C1=O,–,4.26% (inactive)
CCC(C)n1c(O)c(/C=N/Nc2nc3c(c(=O)n(C)c(=O)n3C)n2C)c(=O)[nH]c1=S (stereo not given),–,5.88% (inactive)
CC(=O)Cc1ccc(OC(C)C)cc1,–,-24% (inactive)
O=c1[nH]c(=O)n(-c2ccc(F)cc2)c(O)c1C=NCCN1CCCCC1,–,-19.9% (inactive)
Cc1cccc(N2C(=O)NC(=O)/C(=C\c3cnn(-c4ccccc4)c3)C2=O)c1,10 µM (active),–
CC(=O)Oc1ccccc1C(=O)Nc1ncc([N+](=O)[O-])s1,3.16 µM (active),–
O=c1[nH]c(CN2CC=C(c3ccccc3)CC2)nc2scc(-c3cccs3)c12,–,25.8% (inactive)
C/C=C/CC1(CC)C(=O)NC(=S)NC1=O,–,-14.4% (inactive)
COc1cccc(CN2CCCC(C(=O)c3ccccc3SC)C2)c1O (stereo not given),–,-42.8% (inactive)
CCOc1cccc(=NC2CCCCC2)c2c(C)[nH]c(C)c12,6.31 µM (active),–
CN(C)CC1CCCCC1=O (stereo not given),–,-18.5% (inactive)
COc1cccc(N2C(=O)NC(=O)/C(=C\c3ccc([N+](=O)[O-])s3)C2=O)c1,–,-36.3% (inactive)
O=C1NC(=O)N(c2ccc(F)cc2)C(=O)/C1=C/c1ccc2c(c1)CCCN2Cc1ccccc1,–,-19.5% (inactive)
CCCCCCCCCCCCn1ccc(=N)cc1,6.31 µM (active),–
CNC(=O)Nc1ccc(C(O)(C(=O)OC)C(F)(F)F)cc1 (stereo not given),–,26.3% (inactive)
COc1ccc(-n2c(O)c(C(C)=Nc3ccc4c(c3)CCC4)c(=O)[nH]c2=O)cc1,–,27.1% (inactive)
Fc1ccc(C2N3CCCN23)cc1 (stereo not given),–,28.7% (inactive)
CC1=C2C(=O)C3C(CC=C4CC(OC5OC(O)C(O)C(O)C5CO)CCC43C)C2CCC12OC1CC(C)CNC1C2C (stereo not given),–,8.99% (inactive)
CC1C2Cn3c(nc4ccccc43)C1N(C)O2 (stereo not given),–,20.9% (inactive)
